Assay results as given in PubChem BioAssay.
Measured potencies and affinities stand elsewhere. Results filed as inconclusive are left out. Activity calls are given as the source filed them.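 The calls were made as follows, unless noted: active = falling signal with fitted half-maximal potency no higher than twice the top valid tested dose; inconclusive = poor fit quality, or flat fit spanning -70% to -30%; inactive = potency over limit, rising signal, or flat fit inside 30%.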

Experiments:
[1] = Cryptococcus neoformans growth inhibition, dose response, Alamar Blue, cherry-picks (AID 686998); conditions: 24 h; series mostly up to 35 µM
[2] = inducers of Cryptococcus neoformans cell lysis, dose response, AK release luminescence, cherry-picks (AID 687000;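 active = fitted dose curve reaches 40% lysis signal rise at or below the highest valid concentration tested for that sample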;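 also: luminescent detection of adenylate kinase leaking from lysed yeast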); conditions: C. neoformans lysis, adenylate kinase release luminescence, 4 h, 100% = twice the neutral-control signal; series mostly up to 15 µM
[3] = HepG2 cell cytotoxicity, dose response, cytotoxicity control, cherry-picks, set 2 (AID 687002;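 active = a dose-response fit showing signal loss, with half-maximal concentration no higher than twice the top tested dose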); conditions: HepG2 viability, ATP luminescence (CellTiter-Glo), 48 h; series mostly up to 26 µM
[4] = HeLa cell cytotoxicity, dose response, cytotoxicity control, ATP luminescence, cherry-pick samples (AID 687004;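 active = a fitted half-maximal concentration no higher than twice the top valid tested dose, with signal falling as cells die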); conditions: HeLa viability, ATP luminescence (CellTiter-Glo), 48 h; series mostly up to 26 µM

Measured: outcome

C[C@@H](NC(=O)C[C@H]1CC[C@@H](NC(=O)Cc2ccccn2)[C@@H](CO)O1)c1ccccc1
inactive: all assays above

Cc1noc(C)c1S(=O)(=O)Nc1ccc2c(c1)C(=O)N([C@@H](C)CO)C[C@H](C)[C@@H](CN(C)Cc1ccc3c(c1)OCO3)OCCCC[C@@H](C)O2
inactive: all assays above

CN(C)C(=O)c1ccc(-c2ccc([C@H]3[C@H]4CN(CCC(F)(F)F)CCCCN4[C@H]3CO)cc2)cc1
inactive: all assays above

COc1ccccc1CNC(=O)C[C@@H]1C[C@H]2c3cc(NC(=O)Nc4ccccc4F)ccc3O[C@H]2[C@@H](CO)O1
inactive: all assays above

CNC(=O)C[C@@H]1CC[C@@H]2[C@H](COc3ccc(NC(=O)c4cc(C)on4)cc3C(=O)N2C)O1
inactive: all assays above

C[C@@H]1CCCCO[C@H](CN(C)Cc2ccncc2)[C@@H](C)CN([C@@H](C)CO)C(=O)c2cc(NC(=O)Nc3ccccc3)ccc2O1
inactive: all assays above

C[C@H](CO)N1C[C@H](C)[C@H](CN(C)C(=O)NC2CCCCC2)OCCCC[C@H](C)Oc2ccc(NC(=O)C3CCCCC3)cc2C1=O
inactive: all assays above

CCCN1C[C@@H](C)[C@H](OC)CN(C)C(=O)c2ccc(NC(=O)c3cccc(F)c3)cc2OC[C@@H]1C
inactive: all assays above

C[C@H]1CN([C@@H](C)CO)C(=O)c2cc(NC(=O)Nc3ccc(F)cc3)ccc2O[C@@H]1CN(C)S(C)(=O)=O
inactive: [1] | [3]

COc1cccc(-c2ccc3c(c2)[C@H]2[C@H](CCN2C(=O)Cc2ccncc2)[C@H](CO)N3C)c1
inactive: [1] | [3]

CCNC(=O)C[C@H]1CC[C@H](NC(=O)NC2CCCCC2)[C@@H](CO)O1
inactive: [1] | [3] | [4]

CCCNC(=O)C[C@@H]1CC[C@@H]2[C@H](COc3ccc(NC(=O)CCC)cc3C(=O)N2C)O1
inactive: [1] | [3]

C[C@@H]1CN([C@H](C)CO)S(=O)(=O)c2ccc(C#CC3CC3)cc2O[C@H]1CN(C)CC1CCOCC1
inactive: [1] | [3]
